Compound activity deposited in PubChem by National Center for Advancing Translational Sciences (NCATS).
POLK inh: blocks human DNA polymerase kappa activity | purified Pol kappa, fluorescent DNA synthesis assay, 10 min | 400,000 compounds, 0.53% hits | AID 588579 | Q9UBT6 | Potency, µM (doses to about 107 µM), for inactives: at the highest dose activity, negative = inhibition, actives largely listed as inhibitors; note: % is set by controls: 0 for no effect and ±100 for the full control effect
Target sequence (Q9UBT6 whole entry, looked up): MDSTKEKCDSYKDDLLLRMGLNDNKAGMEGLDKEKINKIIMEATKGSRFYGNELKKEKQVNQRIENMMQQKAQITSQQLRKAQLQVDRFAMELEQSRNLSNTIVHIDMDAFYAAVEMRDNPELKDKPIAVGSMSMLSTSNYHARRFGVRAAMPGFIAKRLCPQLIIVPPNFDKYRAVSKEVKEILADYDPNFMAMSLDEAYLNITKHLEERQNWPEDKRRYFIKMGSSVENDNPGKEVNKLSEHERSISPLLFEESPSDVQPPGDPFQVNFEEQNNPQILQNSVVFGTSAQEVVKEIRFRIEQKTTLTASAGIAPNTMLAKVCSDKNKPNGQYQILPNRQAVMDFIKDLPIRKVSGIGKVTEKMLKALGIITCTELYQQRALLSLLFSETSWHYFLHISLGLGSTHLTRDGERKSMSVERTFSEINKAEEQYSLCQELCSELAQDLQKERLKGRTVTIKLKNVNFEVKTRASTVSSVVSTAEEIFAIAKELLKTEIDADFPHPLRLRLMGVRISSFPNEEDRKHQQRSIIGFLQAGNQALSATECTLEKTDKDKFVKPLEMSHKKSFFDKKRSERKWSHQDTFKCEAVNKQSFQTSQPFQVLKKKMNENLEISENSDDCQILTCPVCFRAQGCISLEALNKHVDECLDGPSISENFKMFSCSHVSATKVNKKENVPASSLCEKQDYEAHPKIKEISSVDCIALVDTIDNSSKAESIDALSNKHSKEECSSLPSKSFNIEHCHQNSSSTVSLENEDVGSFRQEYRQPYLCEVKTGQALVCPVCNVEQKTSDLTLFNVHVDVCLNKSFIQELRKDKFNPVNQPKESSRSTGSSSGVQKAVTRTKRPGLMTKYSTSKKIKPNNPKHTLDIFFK
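Kinetic fluorescence readout at 0 and 10 min followed reaction start with substrate at 50 nM final. Beforehand, enzyme (10 nM Pol kappa) stood 15 min with compound at room temperature; buffer-only wells were negative controls.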
WRN inhibitor: blocks human WRN helicase; Q14191; WRN helicase unwinding, fluorescent forked duplex, kinetic; Potency, µM (top dose mostly 114 µM), for inactives: at the highest dose activity change, negative = inhibition, usual class: inhibitors; 360,000 compounds, 0.46% hits; note: % is set by controls: 0 for no effect and ±100 for the full control effect; nearly all actives have a fitted effect of over 55% in size
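Kinetic red-fluorescence monitoring (525/598 nm) tracks WRN helicase activity after 100 nM fluorophore-quencher forked duplex and 2 mM ATP are added to 20 nM enzyme pretreated 15 min at room temperature with compound.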
FEN1 inh: inhibitors of human flap endonuclease 1. P39748. Recombinant FEN1 flap cleavage, fluorescence, 15 min. Potency, µM (doses to about 114 µM), for the others: at the highest dose activity change, negative = inhibition, hits mostly inhibitors. 390,000 compounds, 0.35% hits; note: % is set by controls: 0 for no effect and ±100 for the full control effect; nearly all actives have a fitted effect of over 65% in size
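Concentration–response screening of FEN1 (10 nM): 15 min compound preincubation at room temperature, reaction started with 50 nM substrate and read at 0 and 15 min. Corrected, normalized data were fitted by a four-parameter Hill equation.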
POLI inh: DNA polymerase iota (human) inhibition | Q9UNA4 | Pol iota fluorescent replication assay, 10 min | Potency, µM (series often up to 115 µM), for inactives: top-dose activity, negative = inhibition, hits mostly inhibitors | 390,000 compounds, 1% hits | AID 588590
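Fluorescent replication assay read twice, at 0 min and 10 min after adding 50 nM (final) substrate. Enzyme (10 nM) and compounds were first incubated 15 min at room temperature; enzyme-free buffer wells were negative controls.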
POLB inh: inhibitors of human DNA polymerase beta | P06746 | Pol beta primer extension/strand displacement, fluorescence kinetic | Potency, µM (titrated, usually from 114 µM), for the others: at the highest dose activity change, negative = inhibition, usual class: inhibitors | 340,000 compounds, 1.3% hits | AID 485314; note: % is set by controls: 0 for no effect and ±100 for the full control effect
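Values derive from four-parameter Hill fits of normalized kinetic data: reads at 0 and 10 min following addition of 50 nM substrate to 10 nM Pol beta preincubated 15 min with compound.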
POLH inh: inhibitors of human DNA polymerase eta | recombinant Pol eta, fluorescent DNA replication assay | Potency, µM (series often up to 114 µM), for the others: at the highest dose activity change, negative = inhibition, most hits filed as inhibitors | Q9Y253 | 390,000 compounds, 1.2% hits; note: % is set by controls: 0 for no effect and ±100 for the full control effect
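Pol eta at 10 nM preincubated with compounds 15 min at room temperature; reaction started with fluorescent substrate (50 nM final) and read kinetically at 0 and 10 min.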
PGK validate: TbPGK inhibition, hit validation; TbPGK coupled GAPDH assay, Kinase-Glo luminescence; shares compounds with POLK inh; Potency, µM (titrated, usually from 57.5 µM), for the others: top-dose activity change, negative = inhibition, actives largely listed as inhibitors; AID 686980; 500 compounds, 79% hits; note: % is set by controls: 0 for no effect and ±100 for the full control effect; nearly all actives have a fitted effect of over 65% in size
Pol iota confirm: Confirm cherry-picked inhibitors of human polymerase iota; shares compounds with POLK inh; Pol iota primer extension, TAMRA/BHQ fluorescence; Potency, µM, most hits filed as inhibitors; 1,500 compounds, 77% hits
The depositor's hits bear a star; ? = inconclusive; . = no result given; [ ] = dose if it differs, or a comment. Shown are actives, neighbours in structure and some others; about 2.4% of the full set was active somewhere. Calls come from the whole dose curve; as a rule, active = well fitted curve in the direction sought with a large enough effect; inconclusive = small, poorly fitted or top-dose-only effect, or another doubt; inactive = no such curve, though single readings can be large; an effect the other way counts as inactive or inconclusive. Potency is the fitted concentration of half-maximal effect.

SMILES	POLK inh	WRN inhibitor	FEN1 inh	POLI inh	POLB inh	POLH inh	PGK validate	others
O=C(Cc1cccc2ccccc12)NO	3%	.	-2%	-1%	.	.	.
COc1cc(/C=C2\C(=O)N(c3ccc(NC(C)=O)cc3)N=C2c2ccccc2)ccc1O	-10%	-13%	-28%	?	49%	10%	.
COc1ccc(-c2cc3c(nn2)-c2ccccc2C3=O)cc1	-3%	-4%	1%	187%	37%	-21%	4.6µM*
CCCCCC=CCC=CCCCCCCCC(=O)OCC	0%[19.4 µM]	.	.	.	.	.	.
COc1cc(Nc2nc(SCc3cccc(Cl)c3)nc3ccccc23)cc(OC)c1	-1%[60.1 µM]	.	-20%	?	-4%	-18%	.
COc1ccccc1C(=O)N/N=C/C(C)=C/c1ccccc1	0%	-1%	1%	153%	?	-16%	.
CC(=O)c1ccc(N2CCN(C(=O)c3cc4cc5cc(C)ccc5nc4s3)CC2)cc1	-6%[60.1 µM]	.	24%	10%	-8%	-9%	.
N/C(=N\OC(=O)c1ccccc1Cl)c1ccccn1	-1%	1%	-15%	24%	92%	1%	16µM*
CCn1nc(C)c2c(-c3ccccc3)cc(=O)n(C(C)C(=O)Nc3ccc(OC)c(OC)c3)c21 (stereo not drawn)	-15%	.	11%	3%	-6%	-9%	.
CCCCNC(=O)c1cc2cccc([N+](=O)[O-])c2[nH]1	1%	-4%	-7%	59%	2%	-5%	.
O=Cc1cccc(C=O)c1	-3%	.	-3%	-1%	.	.	.
CN(C)c1ccc(N=Nc2nc3ccccc3n2C)cc1	-2%	-16%	-26%	29%	-27%	-15%	4.6µM*
CSc1ccc(C=NNc2ccc(S(=O)(=O)Nc3ccccc3C(=O)O)cc2[N+](=O)[O-])cc1	?	?	-5%	25µM*	.	?	4.1µM*
O=C(N/N=C/c1ccc(Cl)c([N+](=O)[O-])c1)c1ccc2c(c1)OCCO2	-10%	?	?	-24%	.	?	.	Pol iota confirm=75*
Cc1cc(-c2ccccc2C(=O)O)on1	-11%	6%	0%	-9%	11%	-1%	.
COc1cc2c(cc1OC)[C@@H]1O[C@](c3ccsc3)(C2)Oc2cc(C)n(-c3ccccc3)c(=O)c21	.	.	.	.	11%[22.9 µM]	.	.
O=C(CCCN1C(=O)/C(=C/c2cccs2)SC1=S)Nc1cccnc1	-11%	-18%	1%	29%	-24%	4%	.
COc1cccc(/C=C/C(=O)OCC(=O)Nc2ccc(Cl)c(S(=O)(=O)N(C)C)c2)c1	-3%	-5%	-6%	10%	1%	-26%	.
O=C1CC(=O)N(Cc2ccco2)C(=S)N1	3.2µM*	10µM*	35µM*	?	7.9µM*	3.2µM*	-97%
CNC(=S)N/N=C/c1ccc(-c2cccc(C(=O)O)c2)o1	-24%	-20%	0%	48%	-13%	-10%	.
O=C(Nc1ccc(F)cc1F)c1cc(-c2ccco2)nc2ccccc12	-11%	-31%	5%	19%	5%	1%	.
Cc1cc(-c2n[nH]c(=S)n2/N=C/c2ccc(Cl)c([N+](=O)[O-])c2)n[nH]1	-16%	-16%	-16%	-10%	12%	-10%	.
Cc1cc(Oc2ccc(Cl)cc2Cl)nc(C#N)n1	-10%	.	9%	-8%	.	.	.
O=C(/C=C/c1ccco1)N1CCc2ccccc21	0%	-2%	2%	-27%	?	-7%	16µM*
COc1ccc(-c2cc3nc(C)cc(N)n3n2)cc1	-7%	-29%	-2%	41%	0%	-20%	9.2µM*
